Laboratory results from PubChem BioAssay.
The source made the active and inactive calls. Unless noted, no rule for the calls is given here.

Key:
[1] = A549 cell viability effects, profiling panel, calcein-AM fluorescence, 48 h, basal (AID 1162); conditions: higher = more signal; also: test concentration not given here
[2] = adipocyte viability effects, profiling panel, cell-based, 3T3-L1 adipocytes, calcein-AM fluorescence, 48 h, basal (AID 1163); conditions: 3T3-L1 adipocytes viability, higher = more signal; also: test concentration not given here
[3] = HepG2 cell viability effects, profiling panel, calcein-AM fluorescence, 48 h, basal (AID 1164); conditions: higher = more signal; also: test concentration not given here
[4] = MM1S cell viability effects, profiling panel, calcein-AM fluorescence, 48 h, basal (AID 1165); conditions: higher = more signal;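 also: viability of MM1S multiple myeloma cells under basal unstimulated conditions; test concentration not given here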
[5] = basal RPMI8226 viability, no added stimulus, profiling panel, cell-based, calcein-AM fluorescence, 48 h, PK04 Diversity Set (AID 1166); conditions: RPMI8226 myeloma viability, higher = more signal;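 also: cells grown under basal conditions without added stimulus; test concentration not given here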
[6] = basal HepG2 mitochondrial membrane potential changes, profiling panel, cell-based, JC-1 fluorescence, 24 h, 100 nL compound (AID 1167); conditions: higher = more signal; also: test concentration not given here
[7] = basal 3T3-L1 adipocyte mitochondrial potential changes, profiling panel, cell-based, JC-1 fluorescence, 3T3-L1 adipocytes, 24 h, 100 nL compound (AID 1168); conditions: JC-1 mitochondrial fluorescence, higher = more signal, called active from +8 up or from −8 down; also: test concentration not given here
[8] = basal RPMI8226 mitochondrial membrane potential changes, profiling panel, cell-based, JC-1 fluorescence, 24 h, 100 nL compound (AID 1169); conditions: RPMI8226 myeloma, JC-1 mitochondrial potential fluorescence, higher = more signal; also: test concentration not given here
[9] = basal MM1S mitochondrial membrane potential changes, profiling panel, cell-based, JC-1 fluorescence, 24 h, 100 nL compound (AID 1170); conditions: higher = more signal; also: test concentration not given here
[10] = A549 lung cancer cell viability effects, profiling panel, resazurin fluorescence, 24 h, PK04 Diversity Set (AID 1171); conditions: higher = more signal, called active from +8 up or from −8 down; also: test concentration not given here
[11] = HepG2 liver cancer cell viability effects, profiling panel, resazurin fluorescence, 24 h, PK04 Diversity Set (AID 1172); conditions: higher = more signal; also: test concentration not given here
[12] = basal S. cerevisiae growth modulation, no modifier, primary screen, OD600, strain BY4716, 24 h, basal condition (AID 1173); conditions: OD600, 24 h, higher = more signal, called active from +8 up or from −8 down
[13] = MM1S myeloma cell viability, profiling panel, resazurin fluorescence, basal, 24 h, PK04 Diversity Set (AID 1174); conditions: higher = more signal, called active from +8 up or from −8 down;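 also: MM1S multiple myeloma cell line; test concentration not given here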
[14] = biological target: Dihydroorotate dehydrogenase (quinone), mitochondrial (Plasmodium falciparum (isolate 3D7)) (UniProt Q08210); assay: PfDHODH enzyme inhibitors, primary screen, biochemical, C-terminal His tag, absorbance 600 nm (AID 1175); conditions: DCIP absorbance 600 nm, higher = more signal, called active from +8 up or from −8 down;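 also: recombinant parasite enzyme with a five histidine tag at its C terminus; test concentration not given here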
[15] = P. aeruginosa biofilm formation inhibitors, primary screen, strain PAO1, LB-PBS medium, absorbance 600 nm (AID 1176); also: test concentration not given here; conditions: P. aeruginosa PAO1 growth/biofilm, A600, 12 h; higher = more signal
[16] = S. cerevisiae RM11-1a growth modifiers, primary screen, strain RM11-1a, OD600, basal, 24 h (AID 1177); conditions: OD600, 24 h, higher = more signal, called active from +8 up or from −8 down;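 also: cultures grown under basal conditions with no added stressor; test concentration not given here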
[17] = E. coli acrAB mutant growth effects, primary screen, E. coli filamentation inducers, strain DRC39, OD650, 24 h (AID 1178); conditions: higher = more signal, called active from +8 up or from −8 down;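 also: growth measured as culture turbidity by optical density at 650 nm; test concentration not given here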
[18] = E. coli acrAB mutant growth effects, primary screen, E. coli filamentation inducers, strain DRC39, OD650, 48 h (AID 1179);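 also: screen aims at cell division blockers that make cells filament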; conditions: E. coli DRC39 delta-acrAB growth, higher = more signal, called active from +8 up or from −8 down
[19] = RPMI8226 myeloma cell viability, profiling panel, resazurin fluorescence, basal, 24 h, PK04 Diversity Set (AID 1180); conditions: higher = more signal;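 also: RPMI8826 multiple myeloma cell line at 5000 cells per well; test concentration not given here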
[20] = biological target: E3 ubiquitin-protein ligase XIAP (Homo sapiens) (UniProt P98170); assay: XIAP binders, primary screen, biophysical, small-molecule microarray, fluorescence 635 nm (AID 1181); conditions: small-molecule microarray binding, higher = more signal;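 also: score merges 667 nm emission and signal to noise over triplicate slides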
Sequence of E3 ubiquitin-protein ligase XIAP (Homo sapiens) (P98170 whole entry, looked up): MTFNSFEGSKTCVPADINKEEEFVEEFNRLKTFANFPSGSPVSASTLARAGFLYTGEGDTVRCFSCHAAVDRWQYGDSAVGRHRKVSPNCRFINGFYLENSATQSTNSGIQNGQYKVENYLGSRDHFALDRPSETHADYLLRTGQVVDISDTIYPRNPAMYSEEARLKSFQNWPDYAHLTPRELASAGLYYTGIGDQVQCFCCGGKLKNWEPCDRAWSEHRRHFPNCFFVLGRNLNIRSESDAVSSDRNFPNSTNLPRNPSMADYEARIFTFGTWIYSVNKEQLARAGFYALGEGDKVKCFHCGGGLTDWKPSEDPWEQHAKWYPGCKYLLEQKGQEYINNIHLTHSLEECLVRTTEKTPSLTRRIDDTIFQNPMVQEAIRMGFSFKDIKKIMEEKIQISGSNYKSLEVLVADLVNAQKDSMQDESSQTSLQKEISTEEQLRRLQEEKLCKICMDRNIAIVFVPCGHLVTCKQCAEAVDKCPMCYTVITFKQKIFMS

Sequence of Dihydroorotate dehydrogenase (quinone), mitochondrial (Plasmodium falciparum (isolate 3D7)) (Q08210 whole entry, looked up): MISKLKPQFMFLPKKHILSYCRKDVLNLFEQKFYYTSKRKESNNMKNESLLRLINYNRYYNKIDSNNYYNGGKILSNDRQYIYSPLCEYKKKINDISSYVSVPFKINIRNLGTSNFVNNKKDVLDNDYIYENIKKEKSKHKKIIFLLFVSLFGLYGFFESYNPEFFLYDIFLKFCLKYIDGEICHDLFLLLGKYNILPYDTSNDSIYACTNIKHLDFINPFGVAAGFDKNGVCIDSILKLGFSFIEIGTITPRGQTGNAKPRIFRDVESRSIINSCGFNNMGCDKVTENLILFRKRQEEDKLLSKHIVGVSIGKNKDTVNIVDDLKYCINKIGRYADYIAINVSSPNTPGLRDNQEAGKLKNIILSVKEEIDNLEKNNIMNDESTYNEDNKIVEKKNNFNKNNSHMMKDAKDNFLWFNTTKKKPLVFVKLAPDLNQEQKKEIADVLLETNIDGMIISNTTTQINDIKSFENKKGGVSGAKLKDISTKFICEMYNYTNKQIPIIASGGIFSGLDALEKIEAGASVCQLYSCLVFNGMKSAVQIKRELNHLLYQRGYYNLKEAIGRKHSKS

| Structure (SMILES) | z-score [1] | z-score [2] | z-score [3] | z-score [4] | z-score [5] | z-score [6] | z-score [7] | z-score [8] | z-score [9] | z-score [10] | z-score [11] | z-score [12] | z-score [13] | composite z-score [14] | z-score [15] | z-score [16] | z-score [17] | z-score [18] | z-score [19] | composite z-score [20] |
| --- | --- | --- | --- | --- | --- | --- | --- | --- | --- | --- | --- | --- | --- | --- | --- | --- | --- | --- | --- | --- |
| C=CCNC(=O)[C@H]1[C@@H]2C(=O)O[C@@H](c3ccccc3)[C@@H](c3ccccc3)N2[C@@H](c2ccc(O)cc2)[C@]12C(=O)N(C(=O)OCCOC)c1ccc(C#CCC(C(=O)OC)C(=O)OC)cc12 | 1.1 | -0.206 | -0.615 | -2.93 | -4.49 | -1.26 | 0.448 (inactive) | -1.34 | -1.83 | 0.979 (inactive) | 0.238 | 1.34 (inactive) | -1.25 (inactive) | 0.638 (inactive) | 2.17 (inactive) | 2.19 (inactive) | 0.216 (inactive) | 0.136 (inactive) | -4.72 | -0.0251 |
| COCC1=C2[C@@H](CCc3ccccc3)OB(O)C[C@@H]2[C@@H]2C(=O)N(C)C(=O)[C@@H]2C1 | -0.0482 | -0.184 | -0.187 | -0.145 | -0.126 | -1.54 | 0.176 (inactive) | -0.0658 | -0.239 | -0.425 (inactive) | -0.227 | -0.926 (inactive) | -0.439 (inactive) | -0.173 (inactive) | 0.294 (inactive) | 0.0903 (inactive) | -0.0919 (inactive) | 0.0253 (inactive) | -0.377 | 0.0512 |
| CC=CC(O)C1C=CC2C(=O)NC(=O)C2N1Nc1ccccn1 (stereo not given) | 0.0403 | -1.24 | -0.154 | -0.228 | -0.496 | 0.0853 | -0.288 (inactive) | 0.137 | -0.121 | -1.14 (inactive) | -1.45 | 0.866 (inactive) | -0.949 (inactive) | 0.434 (inactive) | 0.667 (inactive) | 1.83 (inactive) | -0.837 (inactive) | 0.272 (inactive) | -0.349 | -0.031 |
| O=C1[C@@]23C=C(Br)[C@H](C[C@@H]2COC3)[C@@]12CO2 | -0.0321 | -1.05 | -0.493 | -2.27 | -1.1 | -1.73 | 0.281 (inactive) | -0.213 | -0.809 | -0.252 (inactive) | -0.198 | -0.237 (inactive) | -0.402 (inactive) | 0.571 (inactive) | 0.224 (inactive) | 0.254 (inactive) | -0.417 (inactive) | -0.0396 (inactive) | -0.373 | -0.102 |
| CC(C)C[C@@H]1NC(=O)[C@H]2C[C@@H](C(=O)NCCCCCN)[C@@H](c3cccc(OCCO)c3)N2C1=O | 0.779 | 0.57 | 1.3 | 0.64 | -0.0687 | 1.07 | 0.97 (inactive) | -0.336 | -0.16 | 0.11 (inactive) | -0.604 | -0.122 (inactive) | -0.178 (inactive) | -1.36 (inactive) | -0.0491 (inactive) | -2.46 (inactive) | 1.06 (inactive) | 1.61 (inactive) | 0.138 | -0.198 |
| C=C(C(=O)CC[C@@H](OC(=O)c1ccccc1-c1ccccc1C(=O)O)c1ccccc1OCCO)C(C)C | -0.0081 | 0.707 | -0.188 | -2.67 | -1.92 | -1.1 | 0.758 (inactive) | 0.0612 | -0.281 | 0.63 (inactive) | 0.942 | -2.55 (inactive) | 0.132 (inactive) | -1.52 (inactive) | 0.743 (inactive) | -0.639 (inactive) | 0.475 (inactive) | 0.13 (inactive) | 0.131 | 0.209 |
| CC1(C)C(=O)C(c2ccccc2)=C2CN3C(=O)N(CCc4ccccc4)C(=O)C3(Cc3ccc(F)cc3)C=C21 (stereo not given) | -0.767 | 0.366 | 0.184 | -1.24 | -1.81 | 0.39 | -1.91 (inactive) | -0.733 | -0.59 | -0.745 (inactive) | -1.03 | 0.664 (inactive) | -2.18 (inactive) | -0.533 (inactive) | 0.563 (inactive) | 1.11 (inactive) | -0.687 (inactive) | -1.01 (inactive) | -0.968 | -0.198 |
| [N-]=[N+]=NCc1ccccc1[C@H]1OC(c2ccc(OCCCO)cc2)=N[C@@]1(CCS(=O)(=O)c1ccccc1)C(=O)NCc1ccccc1 | 2.47 | -0.0706 | 1.35 | -0.65 | 0.414 | -0.627 | -0.0258 (inactive) | -1.02 | -0.531 | 1.73 (inactive) | 1.18 | 0.879 (inactive) | -0.0789 (inactive) | 0.786 (inactive) | -0.4 (inactive) | 2.19 (inactive) | 1.01 (inactive) | 0.536 (inactive) | 0.032 | 0.129 |
| CC(=O)n1cc(C(O)C2C=CC3C(=O)N(c4ccccc4)C(=O)C3N2Nc2ccc(C(C)C)cc2)c2ccccc21 (stereo not given) | -0.545 | -0.745 | -1.08 | -0.829 | -1.33 | -0.975 | -1.16 (inactive) | -0.886 | 0.299 | 0.169 (inactive) | -1.41 | -2.33 (inactive) | -1.12 (inactive) | 0.708 (inactive) | 1.44 (inactive) | 1.36 (inactive) | -0.0648 (inactive) | -0.0683 (inactive) | -1.06 | 0.0072 |
